Screens (PubChem)
DRD3 antagonist: antagonists of human D3 dopamine receptor; P35462; D3R cells, DiscoveRx beta-arrestin luminescence, antagonist mode; active compounds read low; max response, negative = inhibition, %; actives 2.5% (n = 360,000); in the data active = max response below about -50%; inconclusive = no clear call, values can overlap the other calls; also: % is scaled to controls: 0 for no effect and ±100 for the full control effect
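Cells expressing the human receptor were seeded at 1500 cells/well, incubated overnight at 37 degrees C in 5% CO2, then exposed to library compounds with dopamine controls for 90 minutes at 37 degrees C before luminescent detection.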
D3 ag: D3 dopamine receptor (human) agonism | D3R DiscoveRx beta-arrestin cells, luminescence, 90 min | max activation, % | AID 652048 | actives 0.58% (n = 410,000) | P35462; in the data active = max activation above about 30%; also: 0% is about no effect
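Cells at 1500/well, incubated overnight, then treated with pinned compounds (dopamine as control) for 90 min at 37 degrees C. DiscoveRx reagent added for 30 - 60 minutes at room temperature; luminescence read.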
PI4K2A inh: blocks human PI4K2A kinase activity; Q9BTU6; purified PI4K2A, ADP-Glo luminescence, 1 h; active compounds read low; activity change, negative = inhibition, % at 76.9 µM; actives 0.13% (n = 420,000); in the data active = activity change below about -50%; inconclusive = mostly about -30% to -49%;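 also: -100% = wells without enzyme as full effect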
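In this quantitative HTS, ADP production by PI4K2A was quantified luminescently after 1 h at ambient temperature; 100 microM adenosine served as plate-quality control.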
LDHA inh: LDHA (human) enzyme inhibition; actives 0.15% (n = 480,000); activity change, % (values are at about 110 or 230 µM); purified LDHA, NADH/diaphorase-resazurin fluorescence; active compounds read low; P00338; in the data active = activity change below about -30%; inconclusive = mostly about -25% to -30%;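 also: plate controls were DMSO wells for no effect and wells without enzyme for full effect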
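Resorufin fluorescence (ex540/em590), read at 0 and 20 min after diaphorase/resazurin addition, reports the NADH left after a 5 min room-temperature reaction of 2 nM human LDH5 with 0.06 mM NADH and 0.2 mM pyruvate.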
PI5P4K alpha inh: blocks human PI5P4K alpha kinase activity. P48426. PI5P4Kalpha enzyme, ADP-Glo luminescence, 60 min; active compounds read low. max response, %. actives 1.2% (n = 330,000). AID 652105; active = max response of -50% or lower; inconclusive = between -30% and -50%; inactive = -30% or higher; also: value at the top dose of about 77 µM; % is scaled to controls: 0 for no effect and ±100 for the full control effect
Target sequence (P48426 whole entry, looked up): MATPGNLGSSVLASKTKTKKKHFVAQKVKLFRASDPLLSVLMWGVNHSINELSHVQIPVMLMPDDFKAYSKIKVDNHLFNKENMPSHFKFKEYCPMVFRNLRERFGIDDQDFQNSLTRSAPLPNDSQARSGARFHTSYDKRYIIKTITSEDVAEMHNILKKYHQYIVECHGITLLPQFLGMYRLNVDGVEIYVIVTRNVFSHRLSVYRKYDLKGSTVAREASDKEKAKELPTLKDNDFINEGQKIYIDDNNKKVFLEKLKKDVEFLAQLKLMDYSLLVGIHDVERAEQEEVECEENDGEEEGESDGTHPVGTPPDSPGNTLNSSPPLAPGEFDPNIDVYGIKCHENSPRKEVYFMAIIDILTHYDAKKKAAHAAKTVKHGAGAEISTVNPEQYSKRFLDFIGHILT
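Luminescence from ADP-Glo served as readout of PI5P4Kalpha activity in a qHTS format. Reaction: enzyme, substrate, compound, ATP at 5 microM final, 60 min at RT.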
The depositor's hits bear a star; ? = inconclusive; nt = no result shown. Hits are enriched below; roughly 3.3% of the tested compounds scored in any of these assays.

SMILES	DRD3 antagonist	D3 ag	PI4K2A inh	LDHA inh	PI5P4K alpha inh
Cc1cc(C)c(S(=O)(=O)/N=C2/C=C(Sc3ncn[nH]3)C(=O)c3ccccc32)cc1C	-69*	-9	-54*	39	-80*
Cc1ccccc1C(=O)N/N=C/c1cccc2ccccc12	-4	-1	9	-2	1
CNC(=O)c1ccc2nc(-c3ccco3)c(-c3ccco3)nc2c1	nt	nt	nt	13	nt
Cc1ccc(NC(=O)c2cnc(N3CCN(c4ccccn4)CC3)c3ccccc23)c(Br)c1	89	44*	-1	-3	7
CCN(CC)C(=O)c1ccc2nc3ccccc3nc2c1	-63*	-2	4	1	-6
Cc1onc(-c2c(Cl)cccc2Cl)c1C(=O)NCC1CCCO1 (stereo not given)	-105*	9	0	2	nt
CCc1cccc(OCCCCNCCOC)c1	-67*	-13	1	-11	3
COc1ccc(/C=N/N2C(=O)CSC2=S)cc1Br	21	37*	-5	-3	-78*
CC(C)c1ccc(NC(=O)c2ccc3c(Cl)c4c(nc3c2)CCC4)cc1	nt	nt	nt	-10	nt
O=C(C1CCN(c2nc(-c3ccc(Br)cc3)cs2)CC1)N1CCOCC1	nt	nt	nt	-1	nt
Cc1ccc2oc(-c3ccccc3)c(C(=O)O)c(=O)c2c1	-53*	-2	4	0	12
Cc1ccc(-c2n[nH]c(=O)c3ccccc23)cc1S(=O)(=O)N(C)C	16	9	2	-3	-1
O=C(c1cc(-c2ccc(Br)cc2)n[nH]1)N1CCN(S(=O)(=O)c2ccc(Br)s2)CC1	nt	34*	-3	-23	nt
Cc1ccc2ccc(C3C(=O)c4ccccc4C3=O)nc2c1	-64*	-14	9	-19	nt
CC(=O)Nc1cc(-c2cccc(C(=O)NCCN(C)C)c2)cn2c(-c3ccccc3)cnc12	-52*	-24	0	-8	-2
CC(C)Oc1ccccc1C(C)NC(=O)Cc1cccs1 (stereo not given)	nt	nt	nt	-2	nt
COc1cccc(-c2nc(CS(=O)(=O)CC(=O)Nc3cccc(C(C)=O)c3)c(C)o2)c1	-4	-5	15	-3	-8
O=C(COC(=O)c1ccc2c(c1[N+](=O)[O-])C(=O)c1ccccc1C2=O)NC1CC1	-64*	-9	0	5	-24
CCOc1ccccc1/C=N/NC(=O)c1cccc(S(=O)(=O)N2CCOCC2)c1	-63*	-19	1	-4	-12
O=C(c1ccc(CN2CCc3ccccc3C2)cc1)N1CCc2ccccc2C1	-76*	-16	3	-1	-4
O=C(NNC(=O)c1ccc2nonc2c1)Nc1ccc(Cl)cc1	-69*	-21	1	-12	3
COc1ccc(C(=O)/C=C/Nc2ccc([N+](=O)[O-])cc2C)c(OC)c1	16	32*	5	3	nt
CCOC(=O)c1[nH]ncc1CN1CCCC(C(=O)c2ccc(OC)c(OC)c2)C1 (stereo not given)	-4	0	5	2	-1
CCC(CC)NC(=O)COC(=O)CCS(=O)(=O)c1ccc(C)cc1	nt	nt	nt	8	nt
C/C(=N\NC(=O)Cc1cccn1C)c1ccco1	8	22	-5	-8	-8
SMILES	DRD3 antagonist	D3 ag	PI4K2A inh	LDHA inh	PI5P4K alpha inh
COc1ccc2[nH]cc(C3C(NC(=O)c4ccc(Cl)cc4)=C(C)Nc4ncnn43)c2c1 (stereo not given)	nt	nt	nt	6	nt
O=c1/c(=C\c2cccnc2)sc2nc3ccccc3n12	-16	21	3	4	-1
Cc1cccc(NC(=O)c2ccc3c(c2)NC(=O)C2CCCN32)c1 (stereo not given)	nt	nt	nt	1	nt
Cc1cc(Sc2ncnc(N)c2[N+](=O)[O-])ncn1	-71*	-27	0	-1	-5
O=C(/C=C/c1ccccc1[N+](=O)[O-])OCC(=O)c1ccccc1F	nt	nt	nt	1	nt
O=C(c1cn(-c2ccccc2)nc1-c1cccs1)N1CCOCC1	-25	-9	2	-6	-1
CC1CC(C)CN(CCOCCSc2ccccc2)C1 (stereo not given)	-73*	-11	-6	-20	0
Cc1cccc(-n2c3c(c(=O)[nH]c2=O)CN(Cc2ccco2)CN3)c1	nt	nt	nt	4	nt
Cc1c(CC(=O)NCC(=O)O)c(=O)oc2cc3occ(-c4ccccc4)c3cc12	0	-10	6	-85*	-2
CC1(C)CC(=O)C2=C(C1)OC(N)=C(C#N)C2c1cccc(OC(=O)c2ccco2)c1 (stereo not given)	-90*	-1	6	-16	nt
CC1CCN(S(=O)(=O)c2ccc3nc(NC4CCCCCC4)ccc3c2)CC1	nt	nt	nt	10	nt
Cc1ccc(C)c(CS(=O)(=O)Cc2nc(C(C)C)no2)c1	nt	nt	nt	-2	nt
S=C(NCc1ccco1)NCC(c1ccco1)N1CCCCC1 (stereo not given)	-66*	0	0	-3	2
CC(C/C=N/NC(=O)c1csc2ccccc12)c1ccccc1 (stereo not given)	nt	nt	nt	2	nt
CCOc1ccc(Cl)cc1-c1cc(C(=O)NCC2CCCCC2)[nH]n1	?	-20	5	-10	0
COCCNc1nc(C(C)C)c2c(c1C#N)CCCC2	nt	nt	nt	-1	nt
CN(C)CC/C=C1\c2ccc(F)cc2Sc2cc(F)c(Cl)cc21	-101*	-18	-4	4	7
Cc1ccccc1C(=O)OCCN(C)Cc1ccccc1	-70*	-14	0	-2	4
O=C(c1cn[nH]c1-c1ccccc1)N1CCN(S(=O)(=O)c2ccc3c(c2)CCC3)CC1	nt	nt	nt	3	nt
Cc1ccc2nc(C)c(C(=O)NCc3cccnc3-n3cncn3)cc2c1	nt	nt	nt	5	nt
C#CCOCCOCCOCCNc1nc(N2CCN(C(=O)CCCCCCCCCCNC(=O)[C@H](CCCCN)n3cc(CCO)nn3)CC2)nc(N2CCN(C(=O)CCCCCCCCCCNC(=O)[C@H](CCCCN)n3cc(CCO)nn3)CC2)n1	26	-3	2	-2	-67*
COC(=O)[C@@]12C[C@@H](CC(=O)NCc3cccs3)C(=O)N(Cc3ccccc3)C1=CCC(C)(C)C2	4	0	-4	0	-1
COc1ccc(S(=O)(=O)Nc2nc3ccccc3nc2Nc2ccc(OC)c(Cl)c2)cc1	nt	nt	nt	0	nt
CCCNC(=O)C1CC(c2ccc(C(F)(F)F)cc2)=NO1 (stereo not given)	-14	38*	2	-4	5
S=C(NCc1cccc(Cl)c1)OC1CCC12CCC(c1ccccc1)CC2 (stereo not given)	nt	nt	0	nt	nt
Cc1c(Cl)cccc1S(=O)(=O)Nc1cccc(NC(N)=O)c1	nt	nt	nt	1	nt
CCc1nc2ccc(C(=O)Nc3cc(-c4ccccc4)ccc3OC)cn2c1N(C)CCC(C)C	60	15	-2	-3	22
